Data on 9 compounds can be found in PubChem BioAssay (NCI).

Compounds without any hit were thinned out: in the full panel of roughly 83,000, 20% have a hit.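 Percent growth is the endpoint: 0 to 100 indicates growth inhibition (40 means 60% inhibition), 0 means no net growth, and negative values indicate cell death.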 A number with no mark means an inactive call. Active and inactive are the calls of the source. The calls were made as follows: active = growth percent below 10; inactive = the rest.

Among the test systems are HCT-15 colon; HT29 colon; SNB-75 CNS; SNB-19 CNS; U251 CNS; PC-3 prostate; SK-MEL-5 melanoma; UACC-62 melanoma; LOX IMVI melanoma; SK-MEL-28 melanoma; SK-MEL-2 melanoma; SN12C renal; UO-31 renal; TK-10 renal; ACHN renal; CAKI-1 renal; A498 renal; MOLT-4 leukemia; CCRF-CEM leukemia.
Experiment in all cases: NCI-60 one-dose screen, 48 h (100 = growth as untreated, 0 = no growth, -100 = all killed)
Settings in all cases: 10 µM unless noted

Consider `CCCOC(=O)C1(O)CCCC1`, for which the growth with HCT-15 colon was 93.9%; in the assay on HT29 colon it was 96.3%; in the assay on SNB-75 CNS it was 80.9%; in the assay on SNB-19 CNS it was 108%; with U251 CNS, 104%; in the assay with PC-3 prostate, 96.9%. Besides, the growth with SK-MEL-5 melanoma was 99.4%; with UACC-62 melanoma, 105%; in the assay on LOX IMVI melanoma it was 108%; with SK-MEL-28 melanoma, 99.2%; in the assay on SK-MEL-2 melanoma, 90.8%; in the assay with SN12C renal, 102%. Besides, the growth in the assay on UO-31 renal is 90.6%; with TK-10 renal, 98.8%; in the assay on ACHN renal, 94%; in the assay with CAKI-1 renal, 102%; in the assay on A498 renal, 103%; with MOLT-4 leukemia, 93.1%.

In the case of `c1ccc(CCn2nnc3c(Nc4ccc(N5CCOCC5)cc4)ncnc32)cc1`, the growth is 70.7% with HCT-15 colon; 81.3% with HT29 colon; 84.8% in the assay with SNB-75 CNS; 95.7% in the assay with SNB-19 CNS; 93.3% in the assay with U251 CNS; 65.1% in the assay on PC-3 prostate. Further, the growth in the assay on SK-MEL-5 melanoma was 81.8%; with UACC-62 melanoma, 85.8%; with LOX IMVI melanoma, 97.4%; in the assay on SK-MEL-28 melanoma, 104%; with SK-MEL-2 melanoma, 105%; with SN12C renal, 92.1%. Also, the growth is 87.1% in the assay on UO-31 renal; 121% in the assay with TK-10 renal; 104% in the assay with ACHN renal; 86.3% in the assay with CAKI-1 renal; 77.6% in the assay with A498 renal; 71.6% with CCRF-CEM leukemia. For the same compound, the growth with MOLT-4 leukemia is 66.4%.

For `O=C(O)c1cn(C2CC2)c2cc(N3CCN(S(=O)(=O)c4ccc(Cl)c(Cl)c4)CC3)c(F)cc2c1=O`, the growth in the assay with HCT-15 colon is 6.24% (active); in the assay on HT29 colon, 0.259% (active); with SNB-75 CNS, 13.2%; with SNB-19 CNS, 24.7%; in the assay with U251 CNS, 12.4%; in the assay on PC-3 prostate it was 16.2%. In addition, the growth in the assay on SK-MEL-5 melanoma was 2.06% (active); with UACC-62 melanoma it was 29.6%; in the assay on LOX IMVI melanoma, 1.21% (active); in the assay with SK-MEL-28 melanoma, 48.5%; in the assay on SK-MEL-2 melanoma it was -9.56% (active); in the assay with SN12C renal, 10.4%. The growth in the assay with UO-31 renal is 10%; with TK-10 renal, 33.2%; with ACHN renal it was 4.95% (active); in the assay on CAKI-1 renal, 3.06% (active); in the assay on CCRF-CEM leukemia it was 16.9%; in the assay on MOLT-4 leukemia, 3.44% (active).

Take `COC12CC(=O)C(C(C)=O)=C(O)C1(C)c1c(O)c(C)c(O)c(C(C)=O)c1O2` (stereo not drawn): the growth is 66.6% with HCT-15 colon; 86.5% in the assay with HT29 colon; 83.5% in the assay with SNB-75 CNS; 52.8% with SNB-19 CNS; 57.2% in the assay on U251 CNS; 73% in the assay with PC-3 prostate. The growth with SK-MEL-5 melanoma was 46.1%; in the assay with UACC-62 melanoma it was 40.6%; in the assay on LOX IMVI melanoma, 57.5%; with SK-MEL-28 melanoma it was 86.4%; with SK-MEL-2 melanoma it was 41.9%; in the assay on SN12C renal, 49.1%. The growth was 48.9% in the assay on UO-31 renal; 78.4% with TK-10 renal; 77.9% with ACHN renal; 71.5% in the assay on CAKI-1 renal; 61.1% in the assay with A498 renal; 47.2% in the assay on CCRF-CEM leukemia. Besides, in the assay with MOLT-4 leukemia, the growth was 75.3%.

On to `Cc1ccc(Nc2ncnc3c2sc2ncccc23)cc1`, for which the growth in the assay with HCT-15 colon was 99.2%; in the assay with HT29 colon, 114%; with SNB-75 CNS it was 82.8%; in the assay on SNB-19 CNS, 103%; in the assay on U251 CNS it was 101%; in the assay on PC-3 prostate, 103%. In addition, the growth in the assay with SK-MEL-5 melanoma is 97%; in the assay on UACC-62 melanoma it was 103%; in the assay on LOX IMVI melanoma, 100%; in the assay on SK-MEL-28 melanoma it was 104%; in the assay with SK-MEL-2 melanoma, 118%; with SN12C renal, 98.4%. For the same compound, the growth is 90.9% with UO-31 renal; 123% in the assay with TK-10 renal; 99.3% in the assay with ACHN renal; 104% with CAKI-1 renal; 67% with A498 renal; 51.1% in the assay with MOLT-4 leukemia.

In the case of `O=C(CNc1c(Cl)cccc1Cl)Nc1ccc(-c2nc3ccccc3s2)cc1`, the growth in the assay with HCT-15 colon is 2.42% (active); with HT29 colon it was 69.8%; with SNB-75 CNS it was 59.2%; in the assay with SNB-19 CNS, 73.9%; in the assay on U251 CNS, 27.7%; in the assay on PC-3 prostate, 85.9%. Also, the growth in the assay on SK-MEL-5 melanoma was 21.2%; with UACC-62 melanoma, 35.1%; with LOX IMVI melanoma it was -49.3% (active); in the assay on SK-MEL-28 melanoma, 104%; in the assay on SK-MEL-2 melanoma, 84.8%; in the assay on SN12C renal it was 48%. In addition, the growth in the assay on UO-31 renal is 73.7%; with TK-10 renal it was 106%; in the assay on ACHN renal, 42.3%; in the assay with CAKI-1 renal, 28.8%; in the assay on CCRF-CEM leukemia it was 2.24% (active).

In the case of `COc1cccc(-c2nc3sccn3c2-c2ccnc(NCCNS(=O)(=O)c3ccccc3)n2)c1`, the growth is 42.9% in the assay on HCT-15 colon; 34% in the assay on HT29 colon; 79.8% in the assay on SNB-75 CNS; 97.3% in the assay with SNB-19 CNS; 71.9% in the assay with U251 CNS; 69.2% in the assay on PC-3 prostate. The growth is 28.2% in the assay with SK-MEL-5 melanoma; 32.5% in the assay with UACC-62 melanoma; 48% in the assay on LOX IMVI melanoma; 66.4% in the assay on SK-MEL-28 melanoma; 77.1% in the assay on SK-MEL-2 melanoma; 67.9% in the assay with SN12C renal. Moreover, the growth with UO-31 renal was 37.7%; with TK-10 renal it was 83%; with ACHN renal, 44.3%; in the assay on CAKI-1 renal, 53.1%; in the assay with CCRF-CEM leukemia, 42.6%; in the assay on MOLT-4 leukemia it was 43.2%.

For the compound `COc1cccc(/C=C2\SC(N3CCN(c4ccccn4)CC3)=NC2=O)c1`, the growth in the assay with HCT-15 colon is 105%; in the assay with HT29 colon, 84.7%; in the assay on SNB-75 CNS, 102%; in the assay with SNB-19 CNS it was 99.4%; in the assay on U251 CNS, 105%; in the assay on PC-3 prostate, 88.9%. Also, the growth in the assay on SK-MEL-5 melanoma was 97.1%; with UACC-62 melanoma, 95.9%; with LOX IMVI melanoma, 94.7%; in the assay on SK-MEL-28 melanoma, 110%; with SK-MEL-2 melanoma, 86.9%; in the assay on SN12C renal it was 102%. The growth is 84.5% in the assay with UO-31 renal; 90.9% in the assay on TK-10 renal; 104% in the assay with ACHN renal; 104% in the assay with CAKI-1 renal; 63.4% in the assay on CCRF-CEM leukemia; 90.4% with MOLT-4 leukemia.

In the case of `c1ccc([P+](CCC[P+](c2ccccc2)(c2ccccc2)c2ccccc2)(c2ccccc2)c2ccccc2)cc1`, the growth with HCT-15 colon was 101%; with HT29 colon it was 66.9%; with SNB-75 CNS, 54%; with SNB-19 CNS it was 64.4%; in the assay with U251 CNS, 40%; in the assay on PC-3 prostate, 38%. In addition, the growth with SK-MEL-5 melanoma was 75.1%; in the assay on UACC-62 melanoma, 62.5%; in the assay with LOX IMVI melanoma, 86.6%; in the assay with SK-MEL-28 melanoma, 75.1%; with SK-MEL-2 melanoma, 71.1%; with SN12C renal it was 78%. The growth in the assay with UO-31 renal is 82.3%; with TK-10 renal, 81.8%; in the assay on ACHN renal, 98.5%; with CAKI-1 renal, 94.7%; in the assay on A498 renal, 86.1%; in the assay on MOLT-4 leukemia it was 79.6%.
